# HT1080 IDH1KD tx = toxicity to HT-1080 IDH1 knockdown cells (counter line); HT-1080 IDH1 knockdown viability, ATP luminescence, 48 h; Potency, µM (titrated, usually from 46.1 µM), for inactives: at the top dose activity, negative = toxicity, usual class: cytotoxic; AID 686971; hit rate 2% among 360,000;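 further: potency means the concentration at half of the fitted maximal effect; 0% = DMSO wells and -100% = cell-free medium wells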
#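 In this qHTS, HT-1080 cells depleted of IDH1 are exposed for 48 h at 37 °C to compound titrations. Toxicity is scored from CellTiter-Glo luminescence, with DMSO as full viability and medium alone as none.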
# DT40 TDP1 CPT = DT40-hTDP1 cell growth loss with CPT. chicken DT40 Tdp1-/-;hTDP1 cells + 20 nM CPT, ATP luminescence, 48 h. Potency, µM (doses to about 46.2 µM), without a hit: at the highest dose activity change, negative = growth inhibition, usual class: inhibitors. AID 686979. hit rate 12% among 420,000; further: potency means the concentration at half of the fitted maximal effect; nearly all actives have a fitted effect of over 55% in size
#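 Chicken DT40 Tdp1-/- cells stably complemented with human TDP1 were seeded at 400 cells/well in medium containing 20 nM camptothecin, exposed to pin-transferred compounds, and grown at 37 °C for at least 48 hr. Viability was read as ATP luminescence.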
# IL-1B inflam inh = blocks inflammasome-driven IL-1 beta release; AID 743279; hit rate 4.7% among 360,000; activity change, % at 57.5 µM; THP-1 LPS/ATP IL-1B secretion, AlphaLISA, 16 h; active compounds read low; in the data active means activity change below about -50%; inconclusive means mostly about -30% to -49%
#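 Secreted IL-1B measured by AlphaLISA bead assay after 16 h compound exposure of THP-1 cells; compounds (final up to 57.5 uM) added 1 h before LPS (250 ng/mL) and ATP (1.25 mM) stimulation; lower signal means less secretion.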
# TDP1 cell noCPT = qHTS for Inhibitors of human tyrosyl-DNA phosphodiesterase 1 (TDP1): qHTS in cells in absence of CPT; DT40 Tdp1-/- hTDP1 cells, no CPT, ATP luminescence, 48 h; Potency, µM (top dose mostly 46.2 µM), inactives show at the top dose activity change, negative = growth inhibition, most hits filed as inhibitors; hit rate 15% among 420,000; further: potency means the concentration at half of the fitted maximal effect; nearly all actives have a fitted effect of over 55% in size
#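 Growth kinetics read by CellTiter-Glo luminescence after ≥48 hr at 37 °C. Cells: DT40 Tdp1-/- stably carrying human TDP1, 400 per well, compound exposure in the absence of CPT (DMSO vehicle).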
# HT1080-NT tox = kills 2HG-producing HT-1080-NT fibrosarcoma cells; HT-1080-NT fibrosarcoma viability, CellTiter-Glo ATP luminescence, 48 h; Potency, µM (top dose mostly 46.1 µM), for the others: at the top dose activity, negative = less viability, usual class: cytotoxic; hit rate 1.6% among 360,000; AID 686970;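 further: NT is the 2HG producing partner of a matched IDH1 knockdown line; potency means the concentration at half of the fitted maximal effect; 0% = DMSO-treated cells and -100% = media-only wells without cells; nearly all actives have a fitted effect of over 55% in size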
#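 HT-1080-NT fibrosarcoma cells (2HG-overproducing), 750 cells/well in RPMI with 5% FBS, dosed after 2 h and incubated 48 h at 37C. CellTiter-Glo luminescence normalized to DMSO and no-cell wells; concentration-response curves fitted and classed.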
# ALOX12 inh = ALOX12 (human) lipoxygenase inhibition | hit rate 1.1% among 580,000 | purified 12hLO, xylenol orange hydroperoxide absorbance | Potency, µM (highest dose often 108 µM), for the others: at the highest dose activity change, negative = inhibition, hits mostly inhibitors | P18054; further: potency means the concentration at half of the fitted maximal effect
# Target sequence (P18054 whole entry, looked up): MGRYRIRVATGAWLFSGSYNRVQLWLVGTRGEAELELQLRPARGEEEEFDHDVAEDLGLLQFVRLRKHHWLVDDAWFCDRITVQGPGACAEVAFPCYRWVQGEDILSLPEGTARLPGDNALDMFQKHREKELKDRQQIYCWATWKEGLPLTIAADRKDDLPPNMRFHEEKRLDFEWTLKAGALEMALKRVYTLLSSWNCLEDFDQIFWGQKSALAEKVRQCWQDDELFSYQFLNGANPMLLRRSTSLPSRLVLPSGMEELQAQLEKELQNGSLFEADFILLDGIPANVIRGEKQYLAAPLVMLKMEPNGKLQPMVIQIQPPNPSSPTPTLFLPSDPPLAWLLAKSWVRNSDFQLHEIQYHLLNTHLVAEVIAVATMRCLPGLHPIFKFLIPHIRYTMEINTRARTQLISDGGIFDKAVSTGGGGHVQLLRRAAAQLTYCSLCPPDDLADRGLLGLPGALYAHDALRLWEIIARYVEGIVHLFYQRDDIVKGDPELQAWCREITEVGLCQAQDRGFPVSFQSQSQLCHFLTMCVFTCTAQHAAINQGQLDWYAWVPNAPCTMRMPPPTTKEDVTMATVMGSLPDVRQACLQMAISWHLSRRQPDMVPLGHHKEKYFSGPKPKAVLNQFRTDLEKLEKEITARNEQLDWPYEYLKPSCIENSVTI
#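 Hydroperoxide product was detected by ferrous iron/xylenol orange as the 573 to 405 nm absorbance ratio. Arachidonic acid at 40 uM (final) was turned over for 30 min at room temperature by 150 nM human 12hLO, pH 7.0 Hepes buffer, after 15 min compound preincubation.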
# Starred values were filed as active, the others as inactive; i = inactive; ? = inconclusive; · = no result shown; [ ] = dose if it differs, or a comment. This excerpt belongs to a sample that is enriched for hits. Unless noted, the call rests on the fitted dose curve; in most records, active means well fitted curve in the direction sought with a large enough effect; inconclusive means small, poorly fitted or top-dose-only effect, or another doubt; inactive means no such curve, though single readings can be large; an effect the other way counts as inactive or inconclusive. Unless noted, on the % scale 0 is the no-effect control and ±100 the full control effect.
SMILES,HT1080 IDH1KD tx,DT40 TDP1 CPT,IL-1B inflam inh,TDP1 cell noCPT,HT1080-NT tox,ALOX12 inh
Cc1ccc(-c2nc(CSCC(=O)NCCN3CCN(Cc4ccccc4)CC3)c(C)o2)cc1,-11.0%,?,-26.8,20.6µM*,-6.9%,-15.7%
Cc1cc(C)c(N)c([N+](=O)[O-])c1,·,·,·,·,·,-29.5%
c1csc(-c2nc(CSc3nnc(C4CC4)n3C3CC3)co2)c1,·,·,·,·,·,0.0%
CCOC(=O)c1c(C)c(C(=O)Nc2ccc3c(c2)OCCO3)c(C)n1CC,?,10µM*,16.2,11.2µM*,?,-9.0%
CCOC(=O)C1CCN(C(=O)Cn2c(=O)cc(C)c3c(C)nn(C)c32)CC1,·,25.9µM*,·,18.4µM*,·,-8.9%
CCCCNc1cc(NC2CCCCC2)c2c3c(onc13)-c1ccccc1C2=O,·,?,·,?,·,1.5%
CCN(c1ccccc1)S(=O)(=O)c1ccc2ccccc2c1,2.6%,-3.8%,6.9,-19.3%,-6.4%,?
Cc1nc2c3c(C)c(C)n(Cc4ccccc4)c3ncn2n1,·,·,·,·,·,0.0%
Cc1cccc2sc(NNC(=O)c3ccc(S(=O)(=O)N4CCCC(C)C4)cc3)nc12 (stereo unspecified),20.6µM*,4.11µM*,135.2,3.66µM*,?,?
CCn1c(SCC(=O)Nc2nccs2)nnc1-c1ccc(S(=O)(=O)N2CCCCC2)cc1,-11.8%,?,-20.6,16.4µM*,-10.0%,9.0%
COCC(=O)Nc1nc(-c2ccc([N+](=O)[O-])cc2)cs1,1.4%,-23.4%,2.4,?,11.4%,-1.7%
CCCOc1ccc(NC(=O)CC2C(=O)N(CC)C(=S)N2CCCN2CCN(Cc3ccccc3)CC2)cc1 (stereo unspecified),16.4µM*,14.6µM*,-99.9*,14.6µM*,16.4µM*,?
COc1ccc(S(=O)(=O)Cc2ccc(C(=O)NCc3ccccc3)o2)cc1,-2.0%,-18.8%,-3.5,-11.3%,-2.6%,2.8%
Cc1ccc(C)c(S(=O)(=O)Nc2ccc3scnc3c2)c1,11.6µM*,23.1µM*,-18.9,18.4µM*,?,?
O=C(Nc1ccc(S(=O)(=O)NCc2cccnc2)cc1)c1ccccc1Cl,-8.6%,13µM*,2.0,10.3µM*,0.7%,-5.9%
C[C@@H](O)CNC(=O)c1nc(-c2ccc(COc3ccc4c(c3)OCO4)cc2)no1,·,·,·,·,·,-8.2%
O=C(Nc1nnc(-c2ccco2)o1)c1ccc(Cl)s1,?,20.6µM*,3.7,16.4µM*,-24.4%,i
CC(C)c1cnc(C2CCCN(C(=O)OC(C)(C)C)C2)[nH]1 (stereo unspecified),·,·,·,·,·,7.8%[12.5 µM]
O=C1CC(N2CCN(c3ccccn3)CC2)C(=O)N1CC(c1ccccc1)c1ccccc1 (stereo unspecified),-20.4%,23.1µM*,17.3,?,-20.6%,-13.6%
Cc1ccc(Cl)cc1N1CCN(CCNC(=O)Nc2ccccc2Cl)CC1,·,16.4µM*,·,11.6µM*,·,-25.1%
CN(C)/C=N/c1ncc(C(=O)c2ccccc2)s1,1.5%,-9.3%,-6.0,-3.9%,-0.2%,6.7%
CC(C)n1cc(CN2CCC(C3CCN(S(C)(=O)=O)CC3)C2)cn1 (stereo unspecified),·,·,·,·,·,77.7%
Cc1ccn2c(CC(C)(C)C)c(-c3ccc(F)cc3)nc2c1,6.3%,20.6µM*,11.0,20.6µM*,10.5%,?
Cc1noc([C@@H]2CN(C(=O)c3n[nH]c4ccccc34)C[C@H]2C(N)=O)n1,·,·,·,·,·,33.4%
NC(=O)C1CCCN(c2nc(-c3cccs3)nc3ccccc23)C1 (stereo unspecified),·,·,·,·,·,-1.9%
SMILES,HT1080 IDH1KD tx,DT40 TDP1 CPT,IL-1B inflam inh,TDP1 cell noCPT,HT1080-NT tox,ALOX12 inh
COc1ccccc1Cn1c(C(C)NC(=O)OCc2ccccc2)nc2cccnc21 (stereo unspecified),·,·,·,·,·,5.8%
Nc1ncnc(Sc2ncccn2)c1[N+](=O)[O-],16.4µM*,1.16µM*,-27.3,1.3µM*,-14.1%,-16.8%
CC(C)(C)NC(=O)N1CCC(OC2CCN(S(C)(=O)=O)CC2)CC1,·,·,·,·,·,11.4%
COC(=O)CC1C(C)(C)C(OC(C)=O)C2[C@H](OC(C)=O)[C@]34O[C@]2(O)[C@]1(C)C3CC[C@]1(C)C4=CC(=O)OC1c1ccoc1 (stereo partly specified),·,?,·,16.4µM*,·,·
CC(=O)NCCNC(=O)Cc1c[nH]c2ccccc12,·,·,·,·,·,-6.9%
COc1ccc(CNc2nc(C)c([N+](=O)[O-])c(C)c2C#N)cc1,-12.5%,18.4µM*,-11.9,?,-1.1%,-3.7%
Cc1cc(C(=O)NC2CCCC2)c2ccccc2n1,1.6%,22.3%,2.1,8.2%,1.3%,0.8%
CCCCCc1ccnc(CC(=O)c2ccc(OC)cc2)c1,-5.2%,8.2µM*,-19.3,8.2µM*,-16.5%,?
O=C(Nc1cccc2ccccc12)c1cc(F)c(F)cc1Cl,·,·,·,·,·,-3.1%
Cc1cc(=O)n2[nH]cc(-c3ccccc3)c2n1,-7.6%,?,-3.4,?,-23.6%,?
COC(=O)c1c(NC(=O)CCCOc2cccc(C)c2)sc2c1C(C(=O)OC)CC2 (stereo unspecified),·,16.4µM*,·,14.6µM*,·,-4.7%
COc1cccc(-n2cnc3scc(-c4ccc(Cl)cc4)c3c2=O)c1,·,·,·,·,·,-3.0%
CC(=O)c1ccc(S(=O)(=O)N2CCN(C(=O)c3ccc(-n4nc(C)c(Cl)c4C)cc3)CC2)cc1,-11.7%,16.4µM*,-13.5,13µM*,-4.6%,-11.6%
Cc1ccc(C)c(N(C(=O)Cn2nnc(-c3cccs3)n2)C(C(=O)NC2CC2)c2ccc(C)o2)c1 (stereo unspecified),4.8%,?,18.3,11.2µM*,0.0%,-18.7%
Cc1cc(=O)n(CC(=O)N2CCN(c3ccccc3F)CC2)c2c1c(C)nn2C,·,16.4µM*,·,8.2µM*,·,6.8%
COC(=O)c1[nH]c2cccc(OC)c2c1NC(=O)CCN1CCN(c2ccccc2OC)CC1,?,10µM*,-0.9,12.6µM*,-10.0%,-14.0%
O=C1CN(C(=O)CSc2nc3ccccc3n2CCc2ccccc2)c2ccccc2N1,10.9%,?,-29.7,23.1µM*,10.9%,0.2%
O=C(C[n+]1cc(-c2ccccc2)n2c1CCC2)c1cccs1,-17.5%,1.7%,18.4,3.8%,-1.3%,6.8%
CCOC(=O)[C@H]1[C@H]2COc3ccc(Br)cc3[C@@H]2N2C(=O)c3cc(Br)ccc3NC(=O)[C@@]12C,-16.8%,?,-13.8,18.4µM*,-8.7%,4.0%

# Source: PubChem BioAssay (National Center for Advancing Translational Sciences (NCATS))
